# This is one part of a sample in which the strongest signals are shown more often than they occur.
# Key:
# Test in all cases: glycan array binding signal (z-score within array); higher = stronger binding
# Details in all cases: glycan notation: IUPAC condensed, linker removed
# [1] = biological target: Gal(b1-4)GlcNAc(b1-3)Gal(b1-4)GlcNAc(b1-3)Gal(b1-4)GlcNAc(b1-3)Gal(b1-4)GlcNAc(b1-3)Gal(b1-4)GlcNAc(b1-2)Man(a1-3)[Gal(b1-4)GlcNAc(b1-3)Gal(b1-4)GlcNAc(b1-3)Gal(b1-4)GlcNAc(b1-3)Gal(b1-4)GlcNAc(b1-3)Gal(b1-4)GlcNAc(b1-2)Man(a1-6)]Man(b1-4)GlcNAc(b1-4)[Fuc(a1-6)]GlcNAc
# Outline: (§1)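 The binding signal is a Z-score computed within each array and averaged over linkers. Arrays of the same protein sequence at different concentrations or buffers were also averaged together. Data originate from 3228 arrays in the Consortium for Functional Glycomics database, kept only where the protein sequence was available.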
# [2] = biological target: Gal(b1-4)GlcNAc(b1-3)Gal(b1-4)GlcNAc(b1-3)Gal(b1-4)GlcNAc(b1-3)Gal(b1-4)GlcNAc(b1-3)Gal(b1-4)GlcNAc(b1-2)[Gal(b1-4)GlcNAc(b1-3)Gal(b1-4)GlcNAc(b1-3)Gal(b1-4)GlcNAc(b1-3)Gal(b1-4)GlcNAc(b1-3)Gal(b1-4)GlcNAc(b1-6)]Man(a1-6)[Gal(b1-4)GlcNAc(b1-3)Gal(b1-4)GlcNAc(b1-3)Gal(b1-4)GlcNAc(b1-3)Gal(b1-4)GlcNAc(b1-3)Gal(b1-4)GlcNAc(b1-2)Man(a1-3)]Man(b1-4)GlcNAc(b1-4)[Fuc(a1-6)]GlcNAc
# Outline: as §1
# [3] = biological target: Gal(b1-4)GlcNAc(b1-3)Gal(b1-4)GlcNAc(b1-3)Gal(b1-4)GlcNAc(b1-3)Gal(b1-4)GlcNAc(b1-3)Gal(b1-4)GlcNAc(b1-3)Gal(b1-4)GlcNAc(b1-2)Man(a1-3)[Gal(b1-4)GlcNAc(b1-3)Gal(b1-4)GlcNAc(b1-3)Gal(b1-4)GlcNAc(b1-3)Gal(b1-4)GlcNAc(b1-3)Gal(b1-4)GlcNAc(b1-3)Gal(b1-4)GlcNAc(b1-2)Man(a1-6)]Man(b1-4)GlcNAc(b1-4)GlcNAc
# Outline: as §1
# [4] = biological target: Gal(b1-4)GlcNAc(b1-6)GalNAc
# Outline: as §1
# [5] = biological target: GalNAc6S(b1-4)GlcNAc
# Outline: as §1
# [6] = biological target: GlcNAc(a1-4)Gal(b1-4)GlcNAc
# Outline: as §1
# [7] = biological target: GlcNAc(b1-2)[GlcNAc(b1-4)]Man(a1-3)[GlcNAc(b1-4)][GlcNAc(b1-2)[GlcNAc(b1-6)]Man(a1-6)]Man(b1-4)GlcNAc(b1-4)GlcNAc
# Outline: as §1
# [8] = biological target: GlcNAc(b1-2)[GlcNAc(b1-6)]Man(a1-6)[GlcNAc(b1-4)][GlcNAc(b1-2)Man(a1-3)]Man(b1-4)GlcNAc(b1-4)GlcNAc
# Outline: as §1
# [9] = biological target: GlcNAc(b1-3)Gal(b1-4)Glc
# Outline: as §1
# [10] = biological target: GlcNAc(b1-3)Gal(b1-4)GlcNAc(b1-3)Gal(b1-4)GlcNAc(b1-3)Gal(b1-4)GlcNAc(b1-2)Man(a1-3)[GlcNAc(b1-3)Gal(b1-4)GlcNAc(b1-3)Gal(b1-4)GlcNAc(b1-3)Gal(b1-4)GlcNAc(b1-2)Man(a1-6)]Man(b1-4)GlcNAc(b1-4)[Fuc(a1-6)]GlcNAc
# Outline: as §1
# [11] = biological target: GlcNAc(b1-3)Gal(b1-4)GlcNAc(b1-3)Gal(b1-4)GlcNAc(b1-3)Gal(b1-4)GlcNAc(b1-3)Gal(b1-4)GlcNAc(b1-2)Man(a1-3)[GlcNAc(b1-3)Gal(b1-4)GlcNAc(b1-3)Gal(b1-4)GlcNAc(b1-3)Gal(b1-4)GlcNAc(b1-3)Gal(b1-4)GlcNAc(b1-2)Man(a1-6)]Man(b1-4)GlcNAc(b1-4)GlcNAc
# Outline: as §1
# [12] = biological target: GlcNAc(b1-3)Gal(b1-4)GlcNAc(b1-3)Gal(b1-4)GlcNAc(b1-3)Gal(b1-4)GlcNAc(b1-3)Gal(b1-4)GlcNAc(b1-2)Man(a1-3)[GlcNAc(b1-3)Gal(b1-4)GlcNAc(b1-3)Gal(b1-4)GlcNAc(b1-3)Gal(b1-4)GlcNAc(b1-3)Gal(b1-4)GlcNAc(b1-2)Man(a1-6)]Man(b1-4)GlcNAc(b1-4)[Fuc(a1-6)]GlcNAc
# Outline: as §1
# [13] = biological target: GlcNAc(b1-3)Gal(b1-4)GlcNAc(b1-3)Gal(b1-4)GlcNAc(b1-3)Gal(b1-4)GlcNAc(b1-3)Gal(b1-4)GlcNAc(b1-2)[GlcNAc(b1-3)Gal(b1-4)GlcNAc(b1-3)Gal(b1-4)GlcNAc(b1-3)Gal(b1-4)GlcNAc(b1-3)Gal(b1-4)GlcNAc(b1-6)]Man(a1-6)[GlcNAc(b1-3)Gal(b1-4)GlcNAc(b1-3)Gal(b1-4)GlcNAc(b1-3)Gal(b1-4)GlcNAc(b1-3)Gal(b1-4)GlcNAc(b1-2)Man(a1-3)]Man(b1-4)GlcNAc(b1-4)[Fuc(a1-6)]GlcNAc
# Outline: as §1
# [14] = biological target: Man(a1-2)Man(a1-3)[Man(a1-6)]Man(a1-6)[Man(a1-2)Man(a1-3)]Man(b1-4)GlcNAc(b1-4)GlcNAc
# Outline: as §1
# [15] = biological target: Neu5Ac(a2-3)Gal(b1-4)GlcNAc6S
# Outline: as §1
# [16] = biological target: Neu5Ac(a2-3)[Neu5Ac(a2-6)]GalNAc
# Outline: as §1
# [17] = biological target: Neu5Ac(a2-6)Gal(b1-4)GlcNAc
# Outline: as §1
# [18] = biological target: Neu5Ac(a2-6)Gal(b1-4)GlcNAc(b1-2)[Neu5Ac(a2-6)Gal(b1-4)GlcNAc(b1-4)]Man(a1-3)[GlcNAc(b1-4)][Neu5Ac(a2-6)Gal(b1-4)GlcNAc(b1-4)Man(a1-6)]Man(b1-4)GlcNAc(b1-4)GlcNAc
# Outline: as §1
# [19] = biological target: Neu5Ac(a2-6)Gal(b1-4)GlcNAc(b1-3)Gal(b1-4)GlcNAc
# Outline: as §1
# [20] = biological target: Neu5Ac(a2-6)Gal(b1-4)GlcNAc(b1-3)Gal(b1-4)GlcNAc(b1-3)Gal(b1-4)GlcNAc
# Outline: as §1
# [21] = biological target: Neu5Ac(a2-6)Gal(b1-4)GlcNAc(b1-3)Gal(b1-4)GlcNAc(b1-3)[Neu5Ac(a2-6)Gal(b1-4)GlcNAc(b1-3)Gal(b1-4)GlcNAc(b1-6)]GalNAc
# Outline: as §1
# [22] = biological target: Neu5Ac(a2-8)Neu5Ac(a2-3)Gal(b1-4)Glc
# Outline: as §1
# [23] = biological target: Neu5Ac(a2-8)Neu5Ac(a2-8)Neu5Ac(a2-3)Gal(b1-4)Glc
# Outline: as §1
# [24] = biological target: Neu5Gc(a2-3)Gal(b1-4)[Fuc(a1-3)]GlcNAc
# Outline: as §1
# [25] = biological target: Neu5Gc(a2-6)GalNAc
# Outline: as §1
binder,measurement,setting,value
DrGal3 (Danio rerio) (protein) MDLSDALDAPPQQNNQQAGGPVWPGQPANPVWPGQPANPTWPGQPNQPAWPGQPNQQWPGQPGQPTAPGWPGPAPQTGPYGAPGQAPQVLTVPLDFPLQNGAYNKMLITINGEVKPNAKQFTVNLRRGNDIAFHINPRFSEGGKPVIVRNSMIGNNWGREERELPSFPFVPGKPFEMKILITDTEYKVAVNKSHLLEFKHRVFELNQITGLSIYNDVTLSTVNVETLQ,glycan array binding signal (z-score),[1],4.37
same,glycan array binding signal (z-score),[2],5.52
same,glycan array binding signal (z-score),[3],5.72
same,glycan array binding signal (z-score),[4],-0.192
same,glycan array binding signal (z-score),[5],-0.282
same,glycan array binding signal (z-score),[6],-0.256
same,glycan array binding signal (z-score),[7],-0.297
same,glycan array binding signal (z-score),[8],-0.243
same,glycan array binding signal (z-score),[9],-0.284
same,glycan array binding signal (z-score),[10],6.12
same,glycan array binding signal (z-score),[11],5.4
same,glycan array binding signal (z-score),[12],5.55
same,glycan array binding signal (z-score),[13],3.29
same,glycan array binding signal (z-score),[14],-0.249
same,glycan array binding signal (z-score),[15],-0.189
same,glycan array binding signal (z-score),[16],-0.275
same,glycan array binding signal (z-score),[17],-0.257
same,glycan array binding signal (z-score),[18],-0.234
same,glycan array binding signal (z-score),[19],-0.25
same,glycan array binding signal (z-score),[20],0.971
same,glycan array binding signal (z-score),[21],-0.107
same,glycan array binding signal (z-score),[22],-0.271
same,glycan array binding signal (z-score),[23],-0.195
same,glycan array binding signal (z-score),[24],-0.086
same,glycan array binding signal (z-score),[25],-0.254

# Reference: the supplement of paper PMC8728848
